# The whole screen tested about 16,000 compounds, of which about 5,100 (32%) were called active. About 25% were inconclusive and are not listed. Calls come from the whole dose curve; as a rule, active = well fitted curve in the direction sought with a large enough effect; inconclusive = small, poorly fitted or top-dose-only effect, or effect the other way; inactive = no such curve, though single readings can be large or run the other way. Some of the results follow. Square brackets hold non-standard residues; d marks the D form. Peptide text beside a SMILES is read from it.
# Target: Cytochrome P450 3A4 (Homo sapiens) (UniProt P08684)
# Assay: Cytochrome panel assay with activity outcomes
# Conditions: recombinant CYP, pro-luciferin dealkylation, luminescence, p450-cyp3a4; series mostly up to 57.1 µM
# % is set by controls: 0 for no effect and ±100 for the full control effect.
# Chain of Cytochrome P450 3A4 (Homo sapiens) (P08684 whole entry, looked up): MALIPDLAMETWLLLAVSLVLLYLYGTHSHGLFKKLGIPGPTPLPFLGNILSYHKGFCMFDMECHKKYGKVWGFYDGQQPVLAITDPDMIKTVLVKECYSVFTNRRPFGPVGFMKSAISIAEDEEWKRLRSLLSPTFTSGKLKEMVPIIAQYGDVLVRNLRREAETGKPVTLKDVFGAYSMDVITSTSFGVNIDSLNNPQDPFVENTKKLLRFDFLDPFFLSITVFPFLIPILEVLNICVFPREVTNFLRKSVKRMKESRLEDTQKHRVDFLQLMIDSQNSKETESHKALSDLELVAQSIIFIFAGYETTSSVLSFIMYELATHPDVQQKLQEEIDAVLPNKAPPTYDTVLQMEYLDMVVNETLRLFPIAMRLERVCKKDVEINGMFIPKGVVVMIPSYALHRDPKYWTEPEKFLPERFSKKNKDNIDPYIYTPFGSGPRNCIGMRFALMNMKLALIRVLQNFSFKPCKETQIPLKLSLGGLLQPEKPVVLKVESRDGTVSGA
Compound,"activity, negative = inhibition",AC50
COc1ccc(Oc2ncc3nc(-c4cccs4)c(=O)n(-c4ccccc4)c3n2)cc1,–,2.51 µM (active)
CCC(=O)Nc1ccccc1C(=O)OCC(=O)c1ccccc1,–,inactive
CCNc1ncc2nc(-c3ccc(OC)cc3)c(=O)n(Cc3ccc(F)cc3)c2n1,–,inactive
O=C(Nc1ccccc1)N1CCC2(CC1)CCN(C(=O)c1cnccn1)CC2,–,inactive
Cc1cccc(NC(=O)CSc2nc(-c3ccccc3)c(C#N)c(=O)[nH]2)c1C,4.48% [at 0.457 µM] (inactive),–
O=C(OCc1nnc(-c2ccccc2)o1)c1ccc2c(c1)OCCO2,–,20 µM (active)
COc1ccc(NC(=O)N2CCC3(CC2)CCN(C(=O)c2ccco2)CC3)cc1,–,inactive
CCn1c(SCC(=O)OC)nc2sc3c(c2c1=O)CCC3,–,inactive
O=C1Nc2ccccc2Nc2ncccc21,–,inactive
Cc1nc([N+](=O)[O-])c(N2CCN(C)CC2)n1Cc1ccccc1,–,inactive
O=C(c1csnn1)N1CCC2(CC1)CN(c1ccccc1)C2,–,inactive
Cc1ccc2c(c1)nnn2C1CCN(CC(=O)N2c3ccccc3CC2C)CC1 (stereo not given),–,10 µM (active)
NC(N)=Nc1ccc(Cl)cc1,–,inactive
O=C(O)c1nn(-c2ccccc2)ccc1=O,-15.6% [at 11.4 µM] (inactive),–
COc1ccc(-c2cc(C3CCN(c4cc(Cl)nc(N)n4)CC3)[nH]n2)cc1,–,28.2 µM (active)
CCCCn1c(SCc2c(C)noc2C)nc2cc(S(N)(=O)=O)ccc21,–,0.708 µM (active)

Compound,"activity, negative = inhibition",AC50
CCCCNC(=O)C(=O)NC(C)CCc1ccccc1 (stereo not given),–,inactive
N[C@H](CO)C(=O)NCC(=O)O (H-[dS]-Gly-OH),-1.48% [at 11.4 µM] (inactive),–
CC1CCCN(CC(O)COCC2COc3ccccc3O2)C1 (stereo not given),–,inactive
O=C(CSCc1ccc(Cl)cc1)Nc1ccc2c(c1)OCCO2,-20.7% [at 11.4 µM] (inactive),–
O=C(O)C1(C(=O)O)CCN(S(=O)(=O)c2ccccc2)CC1,-12.3% [at 11.4 µM] (inactive),–
COCCn1c(=O)c(-c2cccc(C#N)c2)nc2cnc(N3CCOCC3)nc21,–,inactive
CC(=O)c1c(O)cc(=O)n(-c2ccccc2)c1-c1ccc(C)cc1,–,inactive
Cc1ccc(S(=O)(=O)N(CC(=O)N2CCN(c3ccc(F)cc3)CC2)C2CCCCC2)cc1,–,1 µM (active)
COc1cc(OC)cc(C(=O)Nc2ccccc2C(=O)N2CCCC2)c1,-8.41% [at 2.29 µM] (inactive),–
Cc1ccc(Nc2nc(-c3c(C)nc4ncccn34)cs2)cc1,–,25.1 µM (active)
Cc1ccc(/C=C2\Sc3ccccc3C2=O)s1,–,20 µM (active)
CC1(C)N=C(N)N=C(N)N1c1cccc(OCc2cccc([N+](=O)[O-])c2)c1,-3.23% [at 11.4 µM] (inactive),–
CC(=O)NCCC(=O)Nc1sc2c(c1-c1nc3ccccc3[nH]1)CCCC2,–,12.6 µM (active)
COc1cc(C=O)ccc1OCCCOc1ccccc1C(=O)O,–,inactive
CCCCOc1ccc(OC(=O)c2cccnc2)cc1,–,inactive

# — PubChem BioAssay AID1851 (National Center for Advancing Translational Sciences (NCATS), 2009)
